Shiga inhibitor: blocks Shiga toxin action in Vero cells; inhibition, % at 38.7 µM; 9.2% of 290,000 active; Vero cells, Shiga toxin protein synthesis inhibition reporter; in the data active means inhibition mostly above about 28%, no sharp cut-off; inactive means mostly below about 43%
CHX counter: counter-screen for Shiga toxin inhibitors: cycloheximide protein synthesis inhibition; cell reporter, cycloheximide protein synthesis inhibition counterscreen; max response, %; 12% of 300,000 active; AID 2314; in the data active means max response mostly above about 13%, no sharp cut-off; inactive means mostly below about 14%; further: read at 38.3 µM for the half of the compounds with a filed dose
MARV entry inh: blocks Marburg virus binding to or entry into cells | Marburg virus pseudotyped entry inhibition, cell reporter | Potency, µM (titrated, usually from 37.8 µM), hits mostly inhibitors | 1.8% of 300,000 active; calls by dose curve; tested in HEK293 cells
Lassa entry inh: Lassa virus entry inhibition | Lassa virus pseudotype entry inhibition, cell reporter | AID 540256 | Potency, µM (series often up to 37.9 µM), usual class: inhibitors | 1.2% of 300,000 active; calls by dose curve; tested in HEK293 cells; further: nearly all actives have a fitted effect of over 50% in size
Of the large screens only hits and unclear results are named; the others gave an inactive call. Compounds with a hit are over-represented: about 12% of the library has one in this group of screens.

CCN1CCc2c(sc(NC(=O)c3ccc(S(=O)(=O)N(C)c4ccccc4)cc3)c2C(=O)NC)C1	none (no result: MARV entry inh, Lassa entry inh)
CCOC(=O)c1cnc(-n2nc(C)cc2C)nc1NC1CCCCC1	MARV entry inh 6.31µM, Lassa entry inh inconclusive
CCc1nnc(NC(=O)Nc2ccc(Cl)cc2)s1	Shiga inhibitor 52, CHX counter 25 (no result: MARV entry inh, Lassa entry inh)
CN(C)C(=O)Oc1ccc(OCc2nc3ccccc3[nH]2)cc1	Shiga inhibitor 35, CHX counter 24, MARV entry inh inconclusive, Lassa entry inh 9.2µM
COc1ccccc1OCCNC(=O)c1cc(SC)ccc1Cl	none
Cc1ccc(C)c(OCc2cc(C(=O)N3CCNC(=O)C3)no2)c1	none (no result: MARV entry inh, Lassa entry inh)
CN(C)c1ccc(CC(=O)c2nc3ccccc3s2)cc1	Shiga inhibitor 43.7, CHX counter 66.9
COc1cc(OC)cc(C(=O)N=c2sc3ccccc3n2C)c1	Shiga inhibitor 33, CHX counter 29 (no result: MARV entry inh, Lassa entry inh)
CC(=O)c1cccc(OCc2cc(C(=O)N(C)CCc3cnn(C)c3)no2)c1	none (no result: MARV entry inh, Lassa entry inh)
Oc1ccccc1N=Cc1c(O)ccc2ccccc12	Shiga inhibitor 39, CHX counter 11
CCCc1ccc(C(=O)O/N=C(\N)c2ccccn2)cc1	MARV entry inh 11.2µM, Lassa entry inh 1.41µM
COc1ccc(/C=C/C(=O)NC2CCCCCC2)cc1S(=O)(=O)N1CCOCC1	CHX counter 19, MARV entry inh inconclusive, Lassa entry inh inconclusive
CN(C)c1ccc(/C=N/NC(=O)c2ccccn2)cc1	CHX counter 23, MARV entry inh inconclusive, Lassa entry inh inconclusive
CC(Cc1ccccc1)N1CCCC1=O (stereo unspecified)	MARV entry inh inconclusive (no result: Shiga inhibitor, CHX counter)
CN(C)S(=O)(=O)c1ccc(C(=O)Nc2nc3ccccc3[nH]2)cc1	Shiga inhibitor 80, CHX counter 36 (no result: Lassa entry inh)
Cc1ccc(C(=O)CSc2nc3ccccc3c(=O)[nH]2)cc1	CHX counter 15
COc1ccc(CNc2ccccn2)c(O)c1	Shiga inhibitor 47.7, CHX counter 20.1
CCOc1ccc(S(=O)(=O)NC2CCCCCC2)cc1	none
COc1cc(-c2nc(-c3ccc(NC(=O)c4ccc(Br)o4)cc3)no2)cc(OC)c1OC	CHX counter 36, MARV entry inh inconclusive, Lassa entry inh inconclusive
CCOC(=O)c1c(NC(=O)COC(=O)c2nc(Cl)ccc2Cl)sc2c1CCC2	none
Cc1oc(-c2ccc(Cl)cc2)cc1C(=O)NC1CCN(Cc2ccccc2)CC1	MARV entry inh inconclusive, Lassa entry inh inconclusive
Cc1ccsc1C1NC(=O)c2c(sc3c2CCCC3)N1 (stereo unspecified)	Shiga inhibitor active, CHX counter 28, MARV entry inh inconclusive
COc1cc2[nH]c3ccccc3c2cc1C	Shiga inhibitor 69.1, CHX counter 53.2 (no result: MARV entry inh, Lassa entry inh)
Cc1ccc(C(=O)NNC(=O)c2ccco2)cc1	Shiga inhibitor active, CHX counter 39, MARV entry inh inconclusive
CCOc1cccc(C(=O)Nc2nnc(-c3ccco3)s2)c1	Shiga inhibitor 92, CHX counter 31, MARV entry inh 4µM, Lassa entry inh inconclusive
CCCOc1cccc(C(=O)N/N=C/c2ccoc2)c1	CHX counter 31 (no result: MARV entry inh, Lassa entry inh)
Cc1ccc(C(=O)/C=C/Nc2ccccc2C(N)=O)o1	Shiga inhibitor 83, CHX counter 54
Cc1nc2nc(-c3ccccc3)[nH]n2c(=O)c1C	none
CCC1(C)NC(=O)N(/N=C/c2ccc(C)s2)C1=O (stereo unspecified)	Shiga inhibitor 47, CHX counter 46 (no result: MARV entry inh, Lassa entry inh)
CC(NC(=O)c1ccc([N+](=O)[O-])o1)C1CC2CCC1C2 (stereo unspecified)	Lassa entry inh inconclusive (no result: Shiga inhibitor, CHX counter)
Cc1cccc(C(=O)Nc2nc(C)c(C(=O)Nc3ccc4c(c3)CCC4)s2)c1	CHX counter 17, MARV entry inh inconclusive, Lassa entry inh inconclusive
CC1(C)Cc2c(sc3c2C(=O)NC(c2cccnc2)N3)CO1 (stereo unspecified)	none
CCn1c(O)c(C=NCc2ccccc2)sc1=S	none (no result: MARV entry inh, Lassa entry inh)
CCSc1nnc(NC(=O)COc2ccccc2[N+](=O)[O-])s1	Shiga inhibitor 185, CHX counter 62, MARV entry inh inconclusive
CCc1c(C(=O)NCCc2cccc(C)c2)[nH]c(C)c1C(C)=O	MARV entry inh inconclusive, Lassa entry inh 3.5µM
Nc1nc(Nc2cccc(F)c2)nc(NCCO)c1[N+](=O)[O-]	none
Cc1ccc(NC(=O)COC(=O)c2ccc([N+](=O)[O-])o2)cc1S(=O)(=O)N1CCCCCC1	Shiga inhibitor 58.6, CHX counter 28.3, MARV entry inh inconclusive
CC1CN(C(=O)Nc2ccc(Br)cc2Cl)CC(C)O1 (stereo unspecified)	none
CC(=O)c1cccc(NC(=O)CCC(=O)Oc2ccc(C)cc2)c1	none (no result: MARV entry inh, Lassa entry inh)
Cc1c(C)n(CCc2ccccc2)c2ncnc(NCCCN(C)C)c12	Shiga inhibitor 28, MARV entry inh 8.9µM
CC(=O)NNc1nc(-c2ccccc2)cs1	MARV entry inh inconclusive
COc1cccc2sc(NC(=O)c3ccc4c(c3)OCCO4)nc12	none (no result: Shiga inhibitor, CHX counter, MARV entry inh)
CCOc1ccccc1NC(=O)CCCc1nc(-c2ccccc2Cl)no1	none (no result: Shiga inhibitor, CHX counter)
O=C(COc1ccc2c3c(c(=O)oc2c1)CCC3)NCCCN1CCCC1=O	none (no result: MARV entry inh, Lassa entry inh)
CCN(CC(=O)Nc1ccc2c(c1)OCCO2)S(=O)(=O)c1cccs1	Shiga inhibitor 51.9, CHX counter 27.9, MARV entry inh inconclusive
Cc1ccccc1C(=O)c1cccn1CC(=O)NCCCN1CCCCC1	none
Cc1ccc(C(=O)NCC(=O)Nc2ccc(Cl)cc2)s1	none (no result: Shiga inhibitor, CHX counter)
Cc1ccc(S(=O)(=O)N(C)c2ccc(C(=O)Nc3ccccn3)cc2)cc1	none (no result: Shiga inhibitor, CHX counter)
Cc1ccccc1OCC(=O)Nc1nnc(S(=O)(=O)N(C)c2ccccc2)s1	none (no result: Shiga inhibitor, CHX counter, MARV entry inh)
O=C(N/N=C/c1cccc(Oc2ccccc2)c1)c1ccncc1	none
Nc1nc(Nc2ccccc2)nc(C(F)(F)F)n1	CHX counter 30.0
CN1CCC(=O)N([C@H](CO)c2ccccc2)CC1	CHX counter 18.1 (no result: MARV entry inh, Lassa entry inh)
COc1ccc(-c2ccnc3c2c(=O)n(C)c(=O)n3C)cc1OC	none (no result: Shiga inhibitor, CHX counter)
Cc1ccc(-c2cc(C(=O)Nc3c(C#N)cnn3C)no2)cc1	Shiga inhibitor 56, CHX counter 14
Cc1cc(C)c(C)c(S(=O)(=O)NCC(=O)NCC2CCCCC2)c1C	MARV entry inh inconclusive
Cc1ccc(Nc2nc(N)nc(CCl)n2)c(C)c1	Shiga inhibitor 105.9, CHX counter 78.5 (no result: MARV entry inh, Lassa entry inh)
O=C1c2ccccc2C(=O)N1OCc1c(F)cccc1Cl	CHX counter 22
CN(CCC#N)C(=O)CSc1ncnc2sc(-c3ccccc3)cc12	Shiga inhibitor 62.5, CHX counter 31.2
CC(C)[C@H](NC(=O)[C@H](CC(=O)O)NC(=O)CNC(=O)[C@@H](N)CCCN=C(N)N)C(=O)O	none (no result: MARV entry inh, Lassa entry inh)
CC1(C)CC(=O)C(N=Nc2ccc3ncsc3c2)=C(O)C1	Shiga inhibitor 48.7, CHX counter 29.0, Lassa entry inh inconclusive
O=C(CN1C(=O)NC2(CCCC2)C1=O)Nc1nc2ccccc2s1	none (no result: Shiga inhibitor, CHX counter)
O=C1CC(c2ccco2)CC(O)=C1C=Nc1ccc(Br)cc1 (stereo unspecified)	none
CC(=O)c1c(C(C)=O)c(C)n(-c2nc(-c3ccc(Br)cc3)c(C)s2)c1C	MARV entry inh inconclusive, Lassa entry inh 16µM

Compound activity: PubChem, National Center for Advancing Translational Sciences (NCATS)
